Hits are enriched below; roughly 0.97% of the tested compounds scored in any of these assays.
NOD2 RIPK2 PPI = blocks binding of human NOD2 to RIPK2; CHO BLA complementation NOD2-RIPK2, CCF4 ratio; 360,000 tested, 0.38% active; inhibition, % at 4.98 µM; O43353; in the data active means inhibition above about 21%
Target sequence (O43353 whole entry, looked up): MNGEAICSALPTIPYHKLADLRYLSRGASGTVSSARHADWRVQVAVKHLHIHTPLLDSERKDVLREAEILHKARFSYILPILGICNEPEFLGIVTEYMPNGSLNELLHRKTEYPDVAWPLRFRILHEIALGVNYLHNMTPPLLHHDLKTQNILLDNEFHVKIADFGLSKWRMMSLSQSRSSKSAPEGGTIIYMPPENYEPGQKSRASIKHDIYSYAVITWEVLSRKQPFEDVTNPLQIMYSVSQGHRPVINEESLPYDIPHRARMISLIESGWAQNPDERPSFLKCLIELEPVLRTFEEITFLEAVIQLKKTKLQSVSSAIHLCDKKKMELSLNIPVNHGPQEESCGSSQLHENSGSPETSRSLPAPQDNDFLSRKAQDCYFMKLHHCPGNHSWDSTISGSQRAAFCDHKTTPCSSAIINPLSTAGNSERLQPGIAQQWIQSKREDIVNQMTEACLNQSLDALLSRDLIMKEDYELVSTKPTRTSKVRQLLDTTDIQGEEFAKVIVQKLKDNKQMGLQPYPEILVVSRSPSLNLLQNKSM
Bfl-1 A1 inh = inhibitors of the anti-apoptotic protein A1, read as caspase activation. caspase activation, % (test concentration not listed). 330,000 tested, 0.066% active. AID 2462. MEF A1-2A-BIM cells, Caspase-Glo 3/7 luminescence, 3 h; percent of clofoctol response, vehicle zero;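 active means over half of replicate activation scores above 10%, or exactly half above 10 with the replicate mean above 10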
TLR9-MyD88 block = inhibitors of human TLR9-MyD88 binding; inhibition, % at 4.98 µM; AID 504734; Q9NR96+Q99836; CHO BLA complementation TLR9-MyD88, CCF4 FRET ratio; 340,000 tested, 0.21% active;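 active means inhibition above the mean over all tested compounds plus 3 SD, cut at about 21% in these data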
TLR4 MyD88 comp = TLR4-MyD88 interaction inhibition in cells; inhibition, % at 8.4 µM; HeLa CL3-4 TLR4/MyD88 BLA complementation, FRET ratio; 200,000 tested, 0.18% active; AID 861; in the data active means inhibition above about 25%
NTR1 agonist = agonists of human neurotensin receptor NTR1; NTR1-U2OS beta-arrestin-GFP spot imaging, agonist mode; 330,000 tested, 0.17% active; activation, % at 20 µM; AID 493036; P30989;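 active means activation at or above 40% of the spot to cytoplasm intensity ratio, with at least 20 cells analyzed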
B2AR ag = agonists of human beta-2 adrenergic receptor inducing internalization; response, % (no concentration beside the values); Am2.2-beta2AR cells, FAP receptor internalization, flow cytometry; P07550; 340,000 tested, 0.43% active;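 active means response above a set limit, near 3 SD of response in nonfluorescent compounds, cut at about 42% in these data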
Each line names hits and unclear results; the compound was inactive in the other large screens; ! = a repeat was not active.

O=[N+]([O-])/C=C/c1cn(Cc2ccccc2)c2ccccc12	B2AR ag 83.0
Cc1ccc(NC(=O)c2ccc(S(=O)(=O)NCc3ccco3)cc2)cc1	none (no result: TLR4 MyD88 comp)
C=CCOC(=O)C1=C(C)NC(SCC(=O)NC(=O)OCC)=C(C#N)C1c1cccnc1 (stereo not given)	B2AR ag 57!
O=C(O)c1cc([N+](=O)[O-])c(Sc2nc3ccccc3[nH]2)c([N+](=O)[O-])c1	none (no result: TLR4 MyD88 comp)
CC[C@H](C)Cc1cn([C@@H](CCCN=C(NC(=O)OC(C)(C)C)NC(=O)OC(C)(C)C)C(=O)NCCCCCCCCCCC(=O)N2CCN(C(=O)OC(C)(C)C)CC2)nn1	NTR1 agonist 45 (no result: TLR4 MyD88 comp)
Cc1n[nH]c(=O)n1-c1ccc(C(C)(C)C)cc1	none
O=C(Cn1cc(/C=C\[N+](=O)[O-])c2ccccc21)Nc1ccccc1	NTR1 agonist 47.2, B2AR ag 83.8 (no result: TLR4 MyD88 comp)
CC1CN(C(=O)CCC(=O)NCc2ccc(F)cc2)c2ccccc2S1 (stereo not given)	none (no result: TLR4 MyD88 comp)
COC(CNC(=O)c1ccc2c3c(onc13)-c1ccccc1C2=O)OC	B2AR ag 48.3 (no result: TLR4 MyD88 comp)
CC(C)c1ccc2c(c1)CCC1C(C)(CN)CCCC21C (stereo not given)	B2AR ag 43.5 (no result: TLR4 MyD88 comp, NTR1 agonist)
COc1ccc(C(=O)/C=C/C(=O)N(CC(=O)NCCC(C)C)Cc2cccs2)c(O)c1	B2AR ag 119.7 (no result: Bfl-1 A1 inh, NTR1 agonist)
Cc1cc(=O)oc2ccc(OCC(=O)N(Cc3ccc(F)cc3)Cc3ccco3)cc12	B2AR ag 60.9
COc1ccccc1N1CCN(C(=O)CSc2nnc(NC(=O)C3CCC3)s2)CC1	none
CC(C)c1ccc(/C=C(\c2nc3ccccc3[nH]2)S(=O)(=O)c2ccccc2)cc1	B2AR ag 42.2
CCOC(=O)Oc1ccc2oc(=O)cc(C)c2c1	none
Clc1ccc(CSc2nccn2Cc2ccccc2)cc1	none
COc1ccc(C2CC(c3cccs3)=NN2C(=O)CSc2nc3ccccc3o2)cc1 (stereo not given)	none
C#CCOCCOCCOCCNc1nc(N2CCN(C(=O)CCCCCCCCCCNC(=O)Cn3cc(C[C@@H](C)O)nn3)CC2)nc(N2CCN(C(=O)CCCCCCCCCCNC(=O)[C@@H]([C@H](C)CC)n3cc(CCCCCN)nn3)CC2)n1	Bfl-1 A1 inh inconclusive, B2AR ag 95.4 (no result: TLR4 MyD88 comp)
CCOc1cc(NC(=S)NCC2CCCO2)c(OCC)cc1NC(=O)c1cccc(C)c1 (stereo not given)	B2AR ag 46.8
Cc1ccc(C)c(NC(=O)CCC(=O)N/N=C/c2cc([N+](=O)[O-])ccc2O)c1	B2AR ag 65.0
Cc1ccc(-n2nnnc2-c2ccccc2)cc1	none
O=C(O)CCS(=O)(=O)c1nc(-c2cccs2)cc(C(F)(F)F)n1	none
Cc1cc(C)cc(NC(=O)Cn2nnc(C(=O)NCCc3ccccc3)c2N)c1	none (no result: TLR4 MyD88 comp)
Nc1ccc2c(c1)C(=O)C(=O)c1ccccc1-2	B2AR ag 80.5
CC(=O)O/N=C/c1c(NCc2ccccc2)nc2c(C)cccn2c1=O	none (no result: TLR9-MyD88 block, TLR4 MyD88 comp)
CC(=O)Nc1ccc2c(c1)CCc1ccccc1-2	none (no result: TLR4 MyD88 comp)
CN(C)CCN(C(=O)/C=C/c1cccs1)c1nc2c(F)cc(F)cc2s1	Bfl-1 A1 inh 17.3
O=[N+]([O-])c1ccc(C2CN=C(Nc3ccccc3)S2)cc1 (stereo not given)	none
Cn1c(N)c(C(=O)N/N=C/c2ccccc2)sc1=S	none (no result: TLR4 MyD88 comp)
Cc1cn([C@@H](CCCCNC(=O)OC(C)(C)C)C(=O)NCCCCCCCCCCC(=O)N2CCN(C(=O)OC(C)(C)C)CC2)nn1	none (no result: TLR4 MyD88 comp)
CSCCC(NS(=O)(=O)c1ccc(C)cc1)C(=O)N1CCN(S(=O)(=O)c2ccc(F)cc2)CC1 (stereo not given)	none (no result: TLR4 MyD88 comp)
